Measured values published in the supplement of paper PMC12636033.
± gives the standard deviation of the averaged measurements. Whole data set: some 33,000 sequences, median “E-score (rank enrichment, -0.5 to 0.5)” near -0.0075, cut for the highest 2% near 0.23. The entries come from a sample that favours the highest values as a whole.

test system: WT Max(13-93) synthetic (M65Nle); assay: PBM 8-mer E-score (E-score (rank enrichment, -0.5 to 0.5)); higher = stronger preferential binding
Experimental: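 Protein binding microarray (universal PBM chip covering all 10-mers in fixed probe flanks) with chemically synthesized human Max(13-93) bHLH-LZ analogs (not full-length Max) bearing noncanonical residues (hArg, Tha, Aib, Nle at 65) and aromatic Cys staples. Read-out per 8-mer (and its reverse complement): E-score (rank-based enrichment, -0.5 to 0.5) and Z-score of median probe intensity.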

| Sequence | PBM 8-mer E-score |
| --- | --- |
| GCTCTGAC | -0.2596 ± 0.00028 |
| GACAATTA | -0.0274 ± 0.019 |
| CTGTGGAC | 0.0601 ± 0.14 |
| CAAGAACA | 0.0399 ± 0.038 |
| AATAAATA | 0.168 ± 0.017 |
| ATAACTAT | 0.143 ± 0.042 |
| AAAACCTT | 0.0888 ± 0.07 |
| ACCCTTAC | 0.0907 ± 0.047 |
| CCTTTGCG | 0.00668 ± 0.0019 |
| ATAATTTG | 0.254 ± 0.031 |
| ATATGGTC | 0.164 ± 0.09 |
| ACAGTCCG | -0.0248 ± 0.0053 |
| AACGGTAT | 0.0275 ± 0.051 |
| ACCTCCCA | 0.00978 ± 0.14 |
| CACCTGAA | 0.166 ± 0.075 |
| AAAAAATA | 0.246 ± 0.022 |
| GCATGTTA | 0.266 ± 0.075 |
| AAGTGTCT | -0.104 ± 0.07 |
| ACGTGGTA | 0.347 ± 0.069 |
| ATGCATGC | 0.203 ± 0.04 |
| AATATTAC | 0.228 ± 0.029 |
| AGCTAATG | -0.0403 ± 0.0067 |

| Sequence | PBM 8-mer E-score |
| --- | --- |
| ATGTGAAA | 0.271 ± 0.12 |
| CATAAAAA | 0.213 ± 0.085 |
| AACCATGC | 0.162 ± 0.018 |
| CTAAACAA | 0.0536 ± 0.046 |
| ACAAACAG | -0.0244 ± 0.058 |
| GACACAAA | 0.24 ± 0.048 |
| ACGCATAG | 0.0507 ± 0.032 |
| ATCCACAG | 0.0193 ± 0.067 |
| ACGTAAAT | 0.0493 ± 0.0072 |
| GATCAACA | -0.0789 ± 0.16 |
| AGCACATA | 0.0511 ± 0.0046 |
| ACCTCTAT | -0.0733 ± 0.13 |
| GACATGTC | 0.163 ± 0.042 |
| TATAAATA | 0.208 ± 0.025 |
| CTACGTCC | -0.0109 ± 0.12 |
| GTTTGAAA | 0.277 ± 0.019 |
| GCACAGGC | -0.146 ± 0.038 |
| AGAGGCTC | -0.129 ± 0.083 |
| GCTAAAAC | -0.101 ± 0.028 |
| CCGTGACA | 0.00228 ± 0.054 |
| CGACCAGC | -0.0396 ± 0.11 |
| CCTAAACG | -0.145 ± 0.043 |

| Sequence | PBM 8-mer E-score |
| --- | --- |
| ATGGTAAG | 0.12 ± 0.15 |
| TGTCTAAA | 0.127 ± 0.015 |
| CAATAAAA | 0.29 ± 0.011 |
| CGTTGCCA | 0.0775 ± 0.02 |
| GCTCACTA | 0.105 ± 0.0026 |
| ACTAGTAA | 0.256 ± 0.1 |
| CACACGAC | 0.13 ± 0.11 |
| TGCTGTAA | 0.00145 ± 0.0042 |
| CCAATTCG | 0.00099 ± 0.067 |
| CGATCGTC | -0.278 ± 0.042 |
| TGTTAACA | 0.317 ± 0.13 |
| ACGTGCGC | 0.279 ± 0.03 |
| TAATGTGA | 0.233 ± 0.075 |
| AAGCATGG | 0.219 ± 0.031 |
| CGTTTTCA | 0.106 ± 0.036 |
| ATGCAGTG | 0.0344 ± 0.068 |
| AAGATAAG | 0.152 ± 0.024 |
| AAAACACA | 0.128 ± 0.02 |
| CTATGTTA | 0.16 ± 0.052 |
| CATGTGTC | 0.216 ± 0.053 |
| AAAGATAA | 0.234 ± 0.029 |
| CTAATTAG | 0.0687 ± 0.053 |

| Sequence | PBM 8-mer E-score |
| --- | --- |
| AGATGGTG | 0.00749 ± 0.089 |
| CAAGCATG | 0.24 ± 0.053 |
| AATACAAA | 0.288 ± 0.024 |
| AGAAGCAT | 0.135 ± 0.018 |
| AAAATAGG | 0.031 ± 0.16 |
| TAAAAAAA | 0.123 ± 0.0092 |
| CCCCTCCC | 0.239 ± 0.16 |
| AGGTGTCC | -0.128 ± 0.054 |
| AATAGAGT | 0.0159 ± 0.021 |
| CCTAACAA | 0.11 ± 0.026 |
| CGTTACTA | 0.108 ± 0.1 |
| CCCATACA | 0.0285 ± 0.11 |
| CGTTGCAA | -0.0452 ± 0.0072 |
| GCGTGCAC | 0.215 ± 0.033 |
| TATTGGCA | 0.243 ± 0.034 |
| ACATGGGA | 0.135 ± 0.03 |
| CAACCCTA | 0.00074 ± 0.036 |
| CCGTGCCC | -0.132 ± 0.18 |
| GTGCCACA | -0.00257 ± 8.5e-05 |
| CCCCTATC | -0.00604 ± 0.055 |
